ELG1 DNA repair = ELG1-dependent DNA repair inhibition | HEK293T ELG1-luciferase reporter, luminescence, 16 h; DNA damage induced by 5-fluorouridine | Potency, µM (doses to about 46.1 µM), usual class: inhibitors | 330,000 tested, 2.3% active; further: nearly all actives have a fitted effect of over 55% in size
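Step one: seed 2,000 cells per well. Step two: pin-transfer compound or DMSO alongside 5-fluorouridine. Step three: incubate 16 hr, 37 °C, 5% CO2. Step four: add ONE-Glo, wait 30 min, read luminescence.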
SMN2 splice enh = SMN2 splice variant enhancement; HEK293 SMN2-luciferase splicing reporter, luminescence, 30-36 h; Potency, µM (highest dose often 46.1 µM), hits mostly activators; 210,000 tested, 2.8% active; AID 1458; further: nearly all actives have a fitted effect of over 55% in size
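HEK293 cells carry an SMN2 […]–luciferase reporter in which exon 7 inclusion puts luciferase in frame. Cells were plated 10-12 h before compound addition, then incubated 30-36 h at 37C. ONE-Glo luminescence was read; sodium butyrate at 4.5 mM final served as control.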
FLuc modulator = counter-screen for miR-21 project: firefly luciferase inhibitors or activators | P08659 | purified FLuc, Km substrates, luminescence inhibition | Potency, µM (titrated, usually from 57.5 µM), hits mostly inhibitors | 360,000 tested, 6.9% active | AID 588342; further: nearly all actives have a fitted effect of over 55% in size
Target sequence (P08659 whole entry, looked up): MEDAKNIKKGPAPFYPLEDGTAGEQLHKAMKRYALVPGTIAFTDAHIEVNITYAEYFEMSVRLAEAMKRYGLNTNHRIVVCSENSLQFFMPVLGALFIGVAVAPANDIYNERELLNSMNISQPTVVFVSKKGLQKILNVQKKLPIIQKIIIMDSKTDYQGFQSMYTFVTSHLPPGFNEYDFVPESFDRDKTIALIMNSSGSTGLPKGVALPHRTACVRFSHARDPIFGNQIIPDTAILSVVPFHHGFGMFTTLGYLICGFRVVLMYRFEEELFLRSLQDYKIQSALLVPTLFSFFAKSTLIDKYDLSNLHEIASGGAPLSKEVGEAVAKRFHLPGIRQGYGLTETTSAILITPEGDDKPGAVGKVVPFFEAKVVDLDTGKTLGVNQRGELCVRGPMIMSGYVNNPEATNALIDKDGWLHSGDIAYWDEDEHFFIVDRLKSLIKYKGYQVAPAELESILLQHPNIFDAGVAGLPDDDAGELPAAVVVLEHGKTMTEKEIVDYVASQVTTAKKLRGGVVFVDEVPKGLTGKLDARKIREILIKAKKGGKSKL
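Purified P. pyralis luciferase, 10 nM final, with Km-level 10 uM D-luciferin and 10 uM ATP in 50 mM Tris acetate pH 7.5, 10 mM Mg acetate, 0.01% Tween-20, 0.05% BSA; 6-point qHTS titration about 60 µM downward; luminescence read.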
Rab9 prom act = activators of Rab9 promoter. Huh7 Rab9 promoter-luciferase reporter, luminescence, 24 h. Potency, µM (doses to about 9.22 µM), usual class: activators. 320,000 tested, 2.8% active. AID 485297; further: nearly all actives have a fitted effect of over 60% in size
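Using Huh7 cells stably transfected with Rab9 promoter–luciferase, compounds were incubated 24 h at 37 °C, 5% CO2; luciferase luminescence was read 10 min after reagent addition.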
ELG1 genotox = genotoxicity induction in ELG1-luciferase HEK293T cells | HEK293T ELG1-luciferase reporter, luminescence, 16 h | Potency, µM (highest dose often 46 µM), hits mostly activators | 330,000 tested, 1.3% active | AID 504466; further: nearly all actives have a fitted effect of over 60% in size
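Screening used a luciferase reporter fused to human ELG1 in HEK293T cells. Luminescence was read on a CCD plate imager after 16 hr exposure and 30 min ONE-Glo incubation.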
NPC1 prom act = activators of NPC1 promoter | Huh7 NPC1 promoter luciferase reporter, 24 h | 320,000 tested, 2.4% active | Potency, µM (highest dose often 9.22 µM), usual class: activators; further: nearly all actives have a fitted effect of over 60% in size
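Compounds in DMSO were transferred onto Huh7 NPC1-luciferase reporter cells pre-incubated 2 h; after 24 h at 37 °C, Amplite reagent was dispensed and luminescence recorded 10 min later.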
Of the large screens only hits and unclear results are named; the others gave an inactive call. This is a sample that favours compounds with a hit; in the whole collection about 9.2% have one here. The call rests on the fitted dose curve; in most records, active means well fitted curve in the direction sought with a large enough effect; inconclusive means small, poorly fitted or top-dose-only effect, or another doubt; inactive means no such curve, though single readings can be large; an effect the other way counts as inactive or inconclusive.

CC(C)C(=O)NC(=S)Nc1ccc(S(=O)(=O)NC2CCCCC2)cc1	ELG1 DNA repair 12µM (no result: SMN2 splice enh)
CC(C)(C)c1ccc(OCc2cnc(Cl)s2)cc1	ELG1 DNA repair inconclusive, FLuc modulator 13µM, Rab9 prom act inconclusive, ELG1 genotox inconclusive
Nc1c(Cl)ncnc1NCc1ccccc1	none (no result: SMN2 splice enh)
COC(=O)c1ccc(COc2cccc3c2CCN(Cc2ccccc2)C3=O)o1	ELG1 DNA repair 23µM
Cc1ccc(-n2cnc3cc(C(=O)NCCC4=CCCCC4)ccc32)c(C)c1	none (no result: ELG1 DNA repair, SMN2 splice enh, Rab9 prom act, ELG1 genotox, NPC1 prom act)
COc1ccc2oc(C(=O)N3CCCc4ccccc43)c(C)c2c1	ELG1 DNA repair inconclusive, FLuc modulator 19µM, Rab9 prom act inconclusive, NPC1 prom act inconclusive (no result: SMN2 splice enh)
COc1ccc(OC)c(NC(=O)c2cc3sccc3n2C)c1	FLuc modulator 12µM
S=c1[nH]cnc2sc(-c3ccccc3)cc12	ELG1 DNA repair inconclusive, FLuc modulator 10.7µM, Rab9 prom act inconclusive (no result: SMN2 splice enh)
Cc1cc(C)n2cc(CSc3nc4ccccc4s3)nc2n1	ELG1 DNA repair inconclusive, SMN2 splice enh 11.2µM, FLuc modulator 21.3µM, Rab9 prom act 3.55µM, ELG1 genotox inconclusive, NPC1 prom act inconclusive
CC(=O)Oc1ccc(/C=C/c2nc3ccccc3c(=O)o2)cc1	FLuc modulator 0.426µM, Rab9 prom act inconclusive, NPC1 prom act inconclusive (no result: SMN2 splice enh)
COc1ccc(/C=N/NS(=O)(=O)c2ccccc2)cc1OC	ELG1 DNA repair 18µM (no result: SMN2 splice enh)
Cc1ccccc1NC(=O)/C(C#N)=C\c1cc(C)n(-c2ccc(C(=O)O)cc2)c1C	none (no result: SMN2 splice enh)
CCc1nnc2n1N=C(c1ccc(-c3cc(Cl)ccc3Cl)o1)CS2	ELG1 genotox inconclusive
CCc1ccc(NC(=O)Nc2nnc(N(C)C3CCCCC3)s2)cc1	none (no result: ELG1 DNA repair, SMN2 splice enh, Rab9 prom act, ELG1 genotox, NPC1 prom act)
CCOc1cc([N+](=O)[O-])cc2c1C(=O)Nc1ccccc1O2	ELG1 DNA repair 7.3µM
COc1ccc(-c2cc(C(=O)N3CCN(c4ncccn4)CC3)c3ccccc3n2)c(OC)c1	ELG1 DNA repair 9.2µM, FLuc modulator inconclusive
CCOC(=O)Cn1c(=O)n(C2CCCCC2)c2nc(-c3ccc(CC)cc3)nc(C(N)=O)c21	none (no result: ELG1 DNA repair, SMN2 splice enh, Rab9 prom act, ELG1 genotox, NPC1 prom act)
COC(=O)c1cc(NC(=O)c2cc3ccccc3o2)cc(C(=O)OC)c1	ELG1 DNA repair inconclusive, FLuc modulator inconclusive (no result: SMN2 splice enh)
Cc1cc(O)c(C(c2ccccc2Cl)N2CCN(c3ccccc3)CC2)c(=O)n1Cc1ccco1 (stereo not drawn)	none (no result: ELG1 DNA repair, SMN2 splice enh, Rab9 prom act, ELG1 genotox, NPC1 prom act)
N#Cc1cc2c(nc1SCc1ccncc1)CCC2	ELG1 DNA repair inconclusive, SMN2 splice enh 11.2µM, FLuc modulator inconclusive, Rab9 prom act inconclusive, ELG1 genotox inconclusive, NPC1 prom act inconclusive
CCOC(=O)C1=C(CN2CCN(c3cccc(OC)c3)CC2)NC(=O)NC1c1ccc(OC)cc1 (stereo not drawn)	none (no result: ELG1 DNA repair, SMN2 splice enh, Rab9 prom act, ELG1 genotox, NPC1 prom act)
CCCOc1ccc(C2C(=O)N(C3CCCCC3)CC(=O)N2CCC2=CCCCC2)cc1OC (stereo not drawn)	none (no result: ELG1 DNA repair, SMN2 splice enh, Rab9 prom act, ELG1 genotox, NPC1 prom act)
Cc1ccccc1C(=O)Nc1ccc2c(c1)C(=O)NC2=O	none (no result: SMN2 splice enh)
COc1ccc(NC(=O)/C(Cl)=C(/Cl)S(=O)Cc2ccccc2)cn1 (stereo not drawn)	ELG1 DNA repair 8.2µM
Cc1cc(NC(=O)c2cc(-c3ccc(OC(C)C)cc3)nc3ccccc23)no1	FLuc modulator 3µM (no result: SMN2 splice enh)
COc1cccc(-c2nn(-c3ccccc3)cc2C(=O)OCC(=O)Nc2ncc(Cl)cc2Cl)c1	ELG1 DNA repair 20.6µM, FLuc modulator inconclusive (no result: SMN2 splice enh)
O=C(Nc1ccccc1Br)C1CCN(C(=O)Cc2ccccc2)CC1	none
Cc1ccccc1C(=O)N1CCC(C(=O)Nc2ccc(S(=O)(=O)N3CCOCC3)cc2)CC1	none (no result: SMN2 splice enh)
COc1ccc(/C=C2\N=C(c3ccccc3Cl)NC2=O)cc1	ELG1 DNA repair inconclusive, FLuc modulator 1.69µM (no result: SMN2 splice enh)
NS(=O)(=O)c1ccc(N=Cc2c(O)c3ccccc3oc2=O)cc1	none
CC(=O)Nc1cccc(NC(=O)c2ccccc2OCc2ccccc2)c1	ELG1 DNA repair inconclusive (no result: SMN2 splice enh)
Cc1c(-c2ccc(Cl)cc2)noc1C1CCN(CCc2ccccc2)CC1	none (no result: ELG1 DNA repair, FLuc modulator, Rab9 prom act, ELG1 genotox, NPC1 prom act)
COc1cc(SC)ccc1C(=O)Nc1nccs1	ELG1 DNA repair inconclusive, FLuc modulator 0.6µM, Rab9 prom act 0.56µM, ELG1 genotox inconclusive, NPC1 prom act 0.89µM (no result: SMN2 splice enh)
Cc1cc(C)c(CN2CCN(C(=O)Cn3ccc(N)nc3=O)CC2)c(C)c1	none (no result: SMN2 splice enh)
CC(C)/C=N/Nc1nc(-c2ccc(Br)cc2)cs1	ELG1 DNA repair inconclusive, FLuc modulator 7.6µM, Rab9 prom act inconclusive, ELG1 genotox inconclusive, NPC1 prom act inconclusive
